# Assay results taken from PubChem BioAssay AID1159580 (chemical genetic matrix, 2015).
# Out of some 5,500 compounds screened, about 2,000 (36%) were called active. Inconclusive results (about 18%) are left out. The list shows a part of the results. A number with no mark means an inactive call. No stated cut-off is given here; in the data, active means normalized growth mostly below about 0.91 (no sharp cut-off); inconclusive means no clear call, values can overlap the other calls; inactive means mostly above about 0.92.
# Experiment: chemical genetic growth profiling, strain panel (AID 1159580);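 further: tested at 20 µM; growth read once vehicle control cultures reached saturation at 30 °C; 1 = growth at the plate median or of vehicle wells; lower values mean less growth of the strain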
# Settings: growth OD
# [1] = S. cerevisiae deletion strains, locus YAL013W, strain DEP1, active compounds read low
# [2] = S. cerevisiae deletion strains, locus YBR229C, strain ROT2, active compounds read low
# [3] = S. cerevisiae deletion strains, locus YCL061C, strain MRC1, active compounds read low
# [4] = S. cerevisiae deletion strains, locus YDL101C, strain DUN1, active compounds read low
# [5] = S. cerevisiae deletion strains, locus YDL134C, strain PPH21, active compounds read low
# [6] = S. cerevisiae deletion strains, locus YDR150W, strain NUM1, active compounds read low
# [7] = S. cerevisiae deletion strains, locus YEL061C, strain CIN8, active compounds read low
# [8] = S. cerevisiae deletion strains, locus YGR078C, strain PAC10, active compounds read low
# [9] = S. cerevisiae deletion strains, locus YHR030C, strain SLT2, active compounds read low
# [10] = S. cerevisiae deletion strains, locus YHR087W, strain rtc3, active compounds read low
# [11] = S. cerevisiae deletion strains, locus YJR043C, strain POL32, active compounds read low
# [12] = S. cerevisiae deletion strains, locus YJR075W, strain HOC1, active compounds read low
# [13] = S. cerevisiae deletion strains, locus YLR039C, strain RIC1, active compounds read low
# [14] = S. cerevisiae deletion strains, locus YLR058C, strain SHM2 (second series), active compounds read low
# [15] = S. cerevisiae deletion strains, locus YLR085C, strain ARP6, active compounds read low
# [16] = S. cerevisiae deletion strains, locus YLR262C, strain YPT6, active compounds read low
# [17] = S. cerevisiae deletion strains, locus YML094W, strain GIM5, active compounds read low
# [18] = S. cerevisiae deletion strains, locus YMR219W, strain ESC1, active compounds read low
# [19] = S. cerevisiae deletion strains, locus YMR263W, strain SAP30, active compounds read low
# [20] = S. cerevisiae deletion strains, locus YNL153C, strain GIM3, active compounds read low
# [21] = S. cerevisiae deletion strains, locus YNL298W, strain CLA4 (second series), active compounds read low
# [22] = S. cerevisiae deletion strains, locus YNL322C, strain KRE1, active compounds read low
# [23] = S. cerevisiae deletion strains, locus YNR030W, strain Alg12, active compounds read low
# [24] = S. cerevisiae deletion strains, locus YPL055C, strain LGE1, active compounds read low
# [25] = S. cerevisiae deletion strains, locus YPL241C, strain CIN2, active compounds read low
# [26] = S. cerevisiae deletion strains, locus YPR135W, strain CTF4, active compounds read low
# [27] = S. cerevisiae strains, strain wild type, active compounds read low
# [28] = S. cerevisiae deletion strains, locus YJL187C, strain SWE1, active compounds read low
# [29] = S. cerevisiae deletion strains, locus YKL190W, strain CNB1, active compounds read low
# [30] = S. cerevisiae deletion strains, locus YGR229C, strain SMI1, active compounds read low
# [31] = S. cerevisiae deletion strains, locus YOL006C, strain TOP1, active compounds read low
# [32] = S. cerevisiae deletion strains, locus YAL040C, strain CLN3, active compounds read low
# [33] = S. cerevisiae deletion strains, locus YCL061C, strain MRC1 (second series), active compounds read low
# [34] = S. cerevisiae deletion strains, locus YDR363W, strain ESC2, active compounds read low
# [35] = S. cerevisiae deletion strains, locus YER002W, strain NOP16, active compounds read low
# [36] = S. cerevisiae deletion strains, locus YNL175C, strain NOP13, active compounds read low
# [37] = S. cerevisiae deletion strains, locus YNL197C, strain WHI3, active compounds read low
# [38] = S. cerevisiae deletion strains, locus YNL224C, strain SQS1, active compounds read low
# [39] = S. cerevisiae deletion strains, locus YOR083W, strain WHI5 (second series), active compounds read low
structure (smiles),measurement,setting,value
O=[N+]([O-])c1ccc(N2CCOCC2)cc1,normalized growth,[1],0.996
same,normalized growth,[2],1
same,normalized growth,[3],1.02
same,normalized growth,[4],1.06
same,normalized growth,[5],0.969
same,normalized growth,[6],1.05
same,normalized growth,[7],0.969
same,normalized growth,[8],1.03
same,normalized growth,[9],1.05
same,normalized growth,[10],0.937
same,normalized growth,[11],1.04
same,normalized growth,[12],0.978
same,normalized growth,[13],0.991
same,normalized growth,[14],0.976
same,normalized growth,[15],0.98
same,normalized growth,[16],0.962
same,normalized growth,[17],0.939
same,normalized growth,[18],0.992
same,normalized growth,[19],1.03
same,normalized growth,[20],1.03
same,normalized growth,[21],0.988
same,normalized growth,[22],0.965
same,normalized growth,[23],0.974
same,normalized growth,[24],0.971
same,normalized growth,[25],1.01
same,normalized growth,[26],1.02
same,normalized growth,[27],0.982
Cc1cc(=O)n(-c2ccc([N+](=O)[O-])cc2)[nH]1,normalized growth,[1],0.509 (active)
same,normalized growth,[2],0.867 (active)
same,normalized growth,[4],0.955
same,normalized growth,[6],0.905
same,normalized growth,[7],0.958
same,normalized growth,[8],0.927 (active)
same,normalized growth,[9],0.34 (active)
same,normalized growth,[10],0.8 (active)
same,normalized growth,[28],0.814 (active)
same,normalized growth,[11],0.718 (active)
same,normalized growth,[12],0.847 (active)
same,normalized growth,[29],0.726 (active)
same,normalized growth,[13],0.437 (active)
same,normalized growth,[14],0.965
same,normalized growth,[15],0.592 (active)
same,normalized growth,[16],0.583 (active)
same,normalized growth,[17],0.84 (active)
same,normalized growth,[18],0.9 (active)
same,normalized growth,[19],0.85 (active)
same,normalized growth,"S. cerevisiae deletion strains, locus YNL128W, strain TEP1, active compounds read low",0.957
same,normalized growth,[20],0.884 (active)
same,normalized growth,[21],0.821 (active)
same,normalized growth,[22],0.989
same,normalized growth,[23],0.811 (active)
same,normalized growth,[24],0.69 (active)
same,normalized growth,[25],0.811 (active)
same,normalized growth,[26],0.504 (active)
same,normalized growth,[27],0.866 (active)
OCc1ccccc1-c1ccccc1,normalized growth,[1],0.995
same,normalized growth,[2],0.984
same,normalized growth,[3],0.957
same,normalized growth,[4],0.941
same,normalized growth,[5],0.985
same,normalized growth,[6],0.924
same,normalized growth,[7],0.987
same,normalized growth,[8],0.985
same,normalized growth,[30],0.993
same,normalized growth,[9],0.984
same,normalized growth,[10],1.01
same,normalized growth,[28],1
same,normalized growth,[11],0.971
same,normalized growth,[12],1.02
same,normalized growth,[29],1.01
same,normalized growth,[13],0.952
same,normalized growth,[14],1.02
same,normalized growth,[15],1.03
same,normalized growth,[16],0.99
same,normalized growth,[17],0.959
same,normalized growth,[18],0.99
same,normalized growth,[19],0.987
same,normalized growth,[20],0.95
same,normalized growth,[21],1
same,normalized growth,[22],1.02
same,normalized growth,[23],0.994
same,normalized growth,[31],0.997
same,normalized growth,[24],0.85
same,normalized growth,[25],0.988
same,normalized growth,[26],0.976
same,normalized growth,[27],1.01
O=C1C(SCCO)=C(SCCO)C(=O)c2ccccc21,normalized growth,[32],1.06
same,normalized growth,[33],0.982
same,normalized growth,[6],0.981
same,normalized growth,[34],0.966
same,normalized growth,[35],1.04
same,normalized growth,[8],0.982
same,normalized growth,"S. cerevisiae deletion strains, locus YMR307W, strain GAS1, active compounds read low",0.751 (active)
same,normalized growth,[36],0.988
same,normalized growth,[37],0.99
same,normalized growth,[38],0.985
same,normalized growth,[39],0.858 (active)
same,normalized growth,[25],0.996
O=C1c2ccccc2C(=O)N1CN(CCSc1ccccc1)CN1C(=O)c2ccccc2C1=O,normalized growth,[1],1.01
same,normalized growth,[2],0.987
same,normalized growth,[4],0.992
same,normalized growth,[6],0.993
same,normalized growth,[7],0.987
same,normalized growth,[8],0.993
same,normalized growth,[30],1
same,normalized growth,[9],1.01
same,normalized growth,[10],0.986
same,normalized growth,[28],1.03
same,normalized growth,[11],1.01
same,normalized growth,[12],0.981
same,normalized growth,[29],1
same,normalized growth,[13],0.986
same,normalized growth,[14],1
same,normalized growth,[15],0.957
same,normalized growth,[16],1.07
same,normalized growth,[17],0.973
same,normalized growth,[18],0.992
same,normalized growth,[19],1.01
same,normalized growth,[20],1.01
same,normalized growth,[21],0.978
same,normalized growth,[22],0.994
same,normalized growth,[23],1
same,normalized growth,[24],0.995
same,normalized growth,[25],0.964
same,normalized growth,[26],1.05
O=C(O)CSC1CCS(=O)(=O)C1 (stereo not drawn),normalized growth,[1],1.02
same,normalized growth,[2],0.998
same,normalized growth,[3],1.02
same,normalized growth,[4],1.02
same,normalized growth,[5],1.02
same,normalized growth,[6],0.956
same,normalized growth,[7],1.04
same,normalized growth,[8],1.01
same,normalized growth,[9],1.05
same,normalized growth,[10],1.01
same,normalized growth,[11],1
same,normalized growth,[12],1.06
same,normalized growth,[29],1.01
same,normalized growth,[13],1.06
same,normalized growth,[14],1.01
same,normalized growth,[15],1
same,normalized growth,[16],1.06
same,normalized growth,[17],1.03
same,normalized growth,[18],1
same,normalized growth,[19],1
same,normalized growth,[20],0.997
same,normalized growth,[21],1.01
same,normalized growth,[22],1.03
same,normalized growth,[23],1
same,normalized growth,[24],0.906
same,normalized growth,[25],1.01
same,normalized growth,[26],1.02
same,normalized growth,[27],1.01
N=C(N)c1ccccc1,normalized growth,[1],1.01
same,normalized growth,[32],0.991
same,normalized growth,[33],1.01
same,normalized growth,[6],1
same,normalized growth,[34],1.01
same,normalized growth,[35],1.02
same,normalized growth,[20],1.07
same,normalized growth,[36],0.999
same,normalized growth,[37],1.03
same,normalized growth,[38],1.01
same,normalized growth,[22],1.02
same,normalized growth,[39],1.06
NC(=S)CSc1ccccc1,normalized growth,[1],0.937
same,normalized growth,[2],0.969
same,normalized growth,[4],1.01
same,normalized growth,[6],0.921
same,normalized growth,[7],0.87 (active)
same,normalized growth,[8],0.99
same,normalized growth,[30],0.991
same,normalized growth,[9],0.62 (active)
same,normalized growth,[10],1.03
same,normalized growth,[28],0.969
same,normalized growth,[11],0.924
same,normalized growth,[12],1.04
same,normalized growth,[29],0.864 (active)
same,normalized growth,[13],0.883
same,normalized growth,[14],1
same,normalized growth,[15],0.591 (active)
same,normalized growth,[16],0.919
same,normalized growth,[17],0.892
same,normalized growth,[18],0.999
same,normalized growth,[20],0.981
same,normalized growth,[21],0.711 (active)
same,normalized growth,[22],1.04
same,normalized growth,[23],0.681 (active)
same,normalized growth,[31],0.31 (active)
same,normalized growth,[24],0.855
same,normalized growth,[25],0.832 (active)
same,normalized growth,[26],0.679
same,normalized growth,[27],0.888 (active)
